Our source for the Potency and outcome values is PubChem BioAssay (NCATS).

The target of experiment [1] is T1, Tyrosine-protein phosphatase non-receptor type substrate 1 (Homo sapiens) + Leukocyte surface antigen CD47 (Homo sapiens) (UniProt P78324+Q08722). Kind of experiment: CD47-SIRPalpha protein protein interaction - LANCE assay qHTS validation (AID 1347057; active = well fitted curve in the direction sought with a large enough effect in the signal ratio, with a control signal flat, not every such curve was filed as active; the % refers to the signal ratio; also: series mostly up to about 38 µM). Put shortly: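 Inhibition of soluble CD47/SIRPalpha ectodomain association by titrated compounds, measured as 665/615 nm time-resolved FRET ratio after sequential 30 min room-temperature incubations.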
T1 sequence (P78324 whole entry, looked up, the tested form may be a part): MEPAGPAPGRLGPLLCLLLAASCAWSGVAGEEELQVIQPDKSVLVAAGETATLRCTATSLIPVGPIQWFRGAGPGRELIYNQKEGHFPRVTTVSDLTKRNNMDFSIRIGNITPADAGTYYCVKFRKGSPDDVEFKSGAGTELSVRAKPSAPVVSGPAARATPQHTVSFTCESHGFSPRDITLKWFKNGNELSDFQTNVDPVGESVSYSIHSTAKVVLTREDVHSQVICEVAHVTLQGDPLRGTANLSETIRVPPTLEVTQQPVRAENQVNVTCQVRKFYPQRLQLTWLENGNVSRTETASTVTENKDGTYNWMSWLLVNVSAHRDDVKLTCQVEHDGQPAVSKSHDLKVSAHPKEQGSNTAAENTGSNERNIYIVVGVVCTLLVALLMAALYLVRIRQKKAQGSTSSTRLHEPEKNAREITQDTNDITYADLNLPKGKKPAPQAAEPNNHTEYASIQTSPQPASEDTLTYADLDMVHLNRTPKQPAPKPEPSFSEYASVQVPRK
T1 sequence (Q08722 whole entry, looked up, the tested form may be a part): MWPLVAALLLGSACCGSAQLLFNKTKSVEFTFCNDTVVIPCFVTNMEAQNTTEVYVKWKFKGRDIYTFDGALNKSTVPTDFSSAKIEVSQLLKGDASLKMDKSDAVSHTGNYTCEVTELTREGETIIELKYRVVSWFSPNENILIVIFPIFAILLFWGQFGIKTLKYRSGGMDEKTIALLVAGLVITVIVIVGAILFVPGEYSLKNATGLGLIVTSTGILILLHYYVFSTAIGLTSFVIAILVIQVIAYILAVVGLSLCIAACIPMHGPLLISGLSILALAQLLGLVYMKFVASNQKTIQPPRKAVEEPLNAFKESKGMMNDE
(In TR-FRET formats the signal depends on donor and acceptor labels being close together.)

Experiment [2] addresses T1, Tyrosine-protein phosphatase non-receptor type substrate 1 (Homo sapiens) + Leukocyte surface antigen CD47 (Homo sapiens). Kind of experiment: CD47-SIRPalpha protein protein interaction - Alpha assay qHTS validation (AID 1347059).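 Also: bead proximity luminescence from CD47 binding SIRPalpha after compound preincubation with SIRPalpha.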 Put shortly:
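SIRPalpha-biotin 25 nM + cpd, 30 min RT, dark; add CD47-His 12.5 nM, 30 min; add Ni-NTA/SAV beads 10 ug/mL, 30 min; AlphaScreen. Buffer PBS pH 7.4 + 0.05% IGEPAL CA-630. Non-biotinylated SIRPalpha as control inhibitor.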
On the technique in general: In qHTS, concentration-response curves come from the screen itself.

The target in experiment [3] is Parathyroid hormone/parathyroid hormone-related peptide receptor (Homo sapiens) (UniProt Q03431). The experiment is described as follows: qHTS for PTHR1 Agonists: Optimization Screen against the NCGC LOPAC library (AID 1347079).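 Also: GloSensor cAMP luminescence in HEK-293 GP2 cells expressing human PTHR1 with IBMX.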 Also: potency is read from the fitted curve at half-maximal effect. Put shortly:
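Signal increase flags agonism. GP2 cells, derived from HEK-293, express human PTHR1 and a GloSensor cAMP construct.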

Experiment [4] is described as follows: qHTS for Inhibitors of the Functional Ribonucleoprotein Complex (vRNP) of Lassa (LASV) Arenavirus: LASV Primary Screen - GLuc reporter signal (AID 1347082; calls by dose curve; tested in HEK293 reporter line; also: series mostly up to about 57 µM; nearly all actives have a fitted effect of over 60% in size).
Experiment [5] in a line: qHTS for Inhibitors of the Functional Ribonucleoprotein Complex (vRNP) of Lassa (LASV) Arenavirus: Viability assay - alamar blue signal for LASV Primary Screen (AID 1347083; calls by dose curve; tested in HEK293 reporter line; also: series mostly up to about 57 µM; nearly all actives have a fitted effect of over 80% in size).
The nature of experiment [6]: qHTS for Inhibitors of the Functional Ribonucleoprotein Complex (vRNP) of Lymphocytic Choriomeningitis Arenaviruses (LCMV): Viability assay - alamar blue signal for LCMV Primary Screen (AID 1347085; calls by dose curve; tested in HEK293 reporter line; also: series mostly up to about 57 µM; nearly all actives have a fitted effect of over 80% in size).
The target of experiment [7] is Nucleoprotein (Lymphocytic choriomeningitis virus (strain Armstrong)) (UniProt P09992). Kind of experiment: qHTS for Inhibitors of the Functional Ribonucleoprotein Complex (vRNP) of Lymphocytic Choriomeningitis Arenaviruses (LCMV): LCMV Primary Screen - GLuc reporter signal (AID 1347086; calls by dose curve; also: series mostly up to about 57 µM; nearly all actives have a fitted effect of over 70% in size).
Sequence of Nucleoprotein (Lymphocytic choriomeningitis virus (strain Armstrong)) (P09992 whole entry, looked up): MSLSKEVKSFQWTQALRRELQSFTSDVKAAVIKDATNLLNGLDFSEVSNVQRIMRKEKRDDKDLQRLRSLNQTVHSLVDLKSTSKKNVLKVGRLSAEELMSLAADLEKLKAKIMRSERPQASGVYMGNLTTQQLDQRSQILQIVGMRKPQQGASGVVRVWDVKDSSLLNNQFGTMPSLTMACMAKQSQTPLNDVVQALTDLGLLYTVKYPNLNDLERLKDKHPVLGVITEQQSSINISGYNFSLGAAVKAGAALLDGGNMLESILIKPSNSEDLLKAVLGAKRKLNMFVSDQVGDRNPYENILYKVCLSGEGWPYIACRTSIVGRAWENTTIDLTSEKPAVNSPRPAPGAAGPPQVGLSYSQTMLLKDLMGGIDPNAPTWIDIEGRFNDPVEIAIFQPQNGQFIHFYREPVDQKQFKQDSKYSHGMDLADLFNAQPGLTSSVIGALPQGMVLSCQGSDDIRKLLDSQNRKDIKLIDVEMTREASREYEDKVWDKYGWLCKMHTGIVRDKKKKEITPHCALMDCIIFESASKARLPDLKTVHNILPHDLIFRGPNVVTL
Experiment [8] deals with T1, Tyrosine-protein phosphatase non-receptor type substrate 1 (Homo sapiens) + Leukocyte surface antigen CD47 (Homo sapiens). Kind of experiment: CD47-SIRPalpha protein protein interaction - HTRF assay qHTS validation (AID 1347058; active = well fitted curve in the direction sought with a large enough effect in the signal ratio, not every such curve was filed as active; the % refers to the signal ratio; also: series mostly up to about 38 µM). The essentials:
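Soluble extracellular domains (6His-CD47, Avi-tag-biotinylated SIRPalpha) in PBS pH 7.4 with 0.05% IGEPAL CA-630. Compounds were preincubated 30 min at RT with CD47 and anti-His-Eu, then SIRPalpha and SAV-XL665 were added. TR-FRET 665/615 ratio.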

The nature of experiment [9]: qHTS of pediatric cancer cell lines to identify multiple opportunities for drug repurposing: Primary screen for TC32 cells (AID 1347089). Also: nearly all actives have a fitted effect of over 60% in size. The essentials:
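Measured quantity: luminescence from CellTiter-Glo, reflecting metabolically active TC32 cells following 48 h of compound. Curves came straight from multi-point titrations, with 8 or 11 points in primary and 11 in confirmatory screening.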

Experiment [10] is described as follows: qHTS of pediatric cancer cell lines to identify multiple opportunities for drug repurposing: Primary screen for DAOY cells (AID 1347090). Also: nearly all actives have a fitted effect of over 55% in size. Also: potency is read from the fitted curve at half-maximal effect. Put shortly:
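Viability measured as metabolically active cells via CellTiter-Glo luminescence following 48 hours of compound exposure, 11-point dilutions in confirmatory testing. 500-1,000 cells/well plated 5 hours before dosing; controls were DMSO and 2.3 µM bortezomib.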

Inconclusive results are not listed. Activity calls are given as the source filed them. Unless noted, calls follow the shape of the dose curve; as a rule, active = well fitted curve in the direction sought with a large enough effect; inconclusive = small, poorly fitted or top-dose-only effect, or another doubt; inactive = no such curve, though single readings can be large; an effect the other way counts as inactive or inconclusive.

Sequence of Parathyroid hormone/parathyroid hormone-related peptide receptor (Homo sapiens) (Q03431 whole entry, looked up): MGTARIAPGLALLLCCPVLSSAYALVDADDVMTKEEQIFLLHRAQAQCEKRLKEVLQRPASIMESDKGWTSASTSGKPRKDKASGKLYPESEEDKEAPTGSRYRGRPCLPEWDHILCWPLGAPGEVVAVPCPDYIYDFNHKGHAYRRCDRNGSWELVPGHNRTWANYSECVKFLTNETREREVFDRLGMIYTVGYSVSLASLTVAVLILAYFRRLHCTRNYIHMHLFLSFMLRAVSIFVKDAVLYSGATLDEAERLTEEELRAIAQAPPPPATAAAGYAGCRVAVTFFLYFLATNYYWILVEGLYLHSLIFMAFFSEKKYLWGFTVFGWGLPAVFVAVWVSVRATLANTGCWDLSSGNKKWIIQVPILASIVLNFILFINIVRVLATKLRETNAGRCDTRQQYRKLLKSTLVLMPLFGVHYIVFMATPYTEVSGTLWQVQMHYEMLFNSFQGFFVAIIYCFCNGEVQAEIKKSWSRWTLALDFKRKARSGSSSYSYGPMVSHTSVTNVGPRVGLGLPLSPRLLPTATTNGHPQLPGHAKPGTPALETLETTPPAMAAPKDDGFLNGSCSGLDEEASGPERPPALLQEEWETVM

Consider `C[C@]12Cc3cn4c(nc3C=C1CCC1C2CC[C@@]2(C)[C@H]1CC[C@@]2(O)C#N)nc1ccccc14` (stereo partly specified), for which the Potency result in experiment [1], in experiment [2] and in [3] was “inactive” in each case.

For the compound `CN1C2CCC1CC(OC(c1ccccc1)c1ccccc1N)C2` (stereo unspecified), the Potency entry in [1], in experiment [2], in [3], in experiment [4], in experiment [5] and in [6] was “inactive” each time. The Potency entry in [7] was “inactive”.

With `Cc1sc2ccccc2c1CC1=NCCN1`, the Potency result in experiment [1], in experiment [2], in [3], in [4], in experiment [5] and in experiment [6] was “inactive” each time. The Potency entry in experiment [7] is “inactive”.

In the case of `C[C@H](N)Cc1cccc(C(F)(F)F)c1`, the Potency result in experiment [1], in experiment [2], in [3], in [4], in [5] and in experiment [6] was “inactive” in each case. Further, in experiment [7], the Potency result is “inactive”.

Regarding `COc1ccc(OC)c(C(O)C(C)N)c1` (stereo unspecified), the Potency result in experiment [1], in experiment [2], in [3], in experiment [4], in experiment [5] and in experiment [6] was “inactive” in each case. The Potency result in experiment [7] is “inactive”.

Turning to `CN1CC[C@@]2(C)c3cc(OC(=O)Nc4ccccc4)ccc3N(C)[C@@H]12`, the Potency result in experiment [1], in experiment [2], in [3], in [4], in experiment [5] and in experiment [6] was “inactive” throughout. In experiment [7], the Potency result was “inactive”.

Consider `N=C(N)c1ccc(CS(=O)(=O)F)cc1`, for which the Potency result in [1], in [2], in experiment [3], in experiment [4], in experiment [5] and in experiment [6] was “inactive” each time. Besides, in [7], the Potency entry was “inactive”.

`NCC(CP(=O)(O)O)c1ccc(Cl)cc1` (stereo unspecified): the Potency result in experiment [1], in experiment [2], in experiment [4], in [5], in experiment [6] and in experiment [7] was “inactive” in each case. Further, the Potency in experiment [3] is 18.9 µM (active).

Regarding `C[C@H]1C2Cc3ccc(O)cc3[C@@]1(C)CCN2CC1CC1`, the Potency result in experiment [1] and in [2] was “inactive” throughout.

For the compound `O=S1(=O)N(CCN2CC=C(c3c[nH]c4cc(F)ccc34)CC2)c2cccc3c2N1CCC3`, the Potency entry in [1], in [2], in experiment [3], in experiment [4], in experiment [5] and in [6] was “inactive” each time. In [7], the Potency entry is “inactive”.

As for `CCCN(CCC)[C@@H]1CCc2cccc(O)c2C1`, the Potency entry in experiment [1], in experiment [2], in experiment [3], in experiment [4], in experiment [5] and in experiment [6] was “inactive” each time. Moreover, in experiment [7], the Potency entry was “inactive”.

Regarding `NC(CCCCCP(=O)(O)O)C(=O)O` (stereo unspecified), the Potency result in [1], in experiment [2], in experiment [3], in experiment [4], in experiment [5] and in experiment [6] was “inactive” each time. In experiment [7], the Potency entry is “inactive”.

Consider `CCn1cnc2c(Nc3cccc(Cl)c3)nc(N[C@@H]3CCCC[C@@H]3N)nc21`, for which the Potency result in experiment [1], in [2] and in [3] was “inactive” throughout.

For `O=C1/C(=C/c2ccccc2)C[C@@]2(O)[C@H]3Cc4ccc(O)c5c4[C@@]2(CCN3CC2CC2)[C@H]1O5`, the Potency entry in experiment [1] and in [2] was “inactive” throughout.

With `CC(Cc1ccc(OCC(=O)O)cc1)NCC(O)c1cccc(Cl)c1` (stereo unspecified), the Potency result in [1], in experiment [2], in experiment [3], in [4], in [5] and in experiment [6] was “inactive” throughout. For the same compound, the Potency result in [7] was “inactive”.

Consider `CCCCCCCCCCCCCC(=O)O[C@@H]1[C@@H](C)[C@@]2(O)[C@@H](C=C(CO)C[C@@]3(O)C(=O)C(C)=C[C@@H]23)C2C(C)(C)[C@@]21OC(C)=O` (stereo partly specified), for which the Potency result in experiment [1], in [2], in [3], in [4], in [5] and in experiment [6] was “inactive” throughout. The Potency result in [7] is “inactive”.

In the case of `CN(C(=O)Cc1ccc(Cl)c(Cl)c1)C(CN1CCCC1)c1cccc(OCC(=O)O)c1` (stereo unspecified), the Potency result in experiment [1], in [2], in experiment [3], in [4], in experiment [5] and in experiment [6] was “inactive” throughout. For the same compound, the Potency entry in [7] is “inactive”.

Turning to `CN1CCC(c2c[nH]c3ccc(O)cc23)CC1`, the Potency entry in [1], in experiment [2], in experiment [3], in experiment [4], in [5] and in [6] was “inactive” throughout. In experiment [7], the Potency entry is “inactive”.

`Clc1ccc(N2CC3CCC(C2)N3)nn1`: the Potency entry in experiment [1], in [2], in experiment [3], in [4], in experiment [5] and in [6] was “inactive” throughout. In addition, the Potency entry in experiment [7] was “inactive”.

As for `C[C@H](Cc1ccc2c(c1)OC(C(=O)O)(C(=O)O)O2)NC[C@H](O)c1cccc(Cl)c1`, the Potency result in experiment [1], in experiment [2], in experiment [4], in experiment [5], in [6] and in experiment [7] was “inactive” throughout. For the same compound, in experiment [8], the outcome was inactive.

For the compound `C[N+]1(C)CCN(c2ccccc2)CC1`, in experiment [8], the outcome was inactive.

`CCCSP(=O)(OCC)SCCC`: in experiment [9], the result was inactive. Also, the Potency result in experiment [10] was “inactive”.

For the compound `C[CH2][Hg][S]c1ccccc1C(=O)O`, the Potency in experiment [10] is 2.66 µM (active).
